Results on 55 compounds are retold here after PubChem BioAssay AID652054 (National Center for Advancing Translational Sciences (NCATS), 2013).

The campaign covered roughly 360,000 compounds. About 9,100 (2.5%) were called active. Not shown: some 4% with an inconclusive outcome. Cut-off read from the data, not from the text of the source: active = max response below about -50%; inconclusive = no clear call, values can overlap the other calls; inactive = above that. The entries come from a sample that favours actives as a whole.
% is set by controls: 0 for no effect and ±100 for the full control effect.

Sequence of D(3) dopamine receptor (Homo sapiens) (P35462 whole entry, looked up): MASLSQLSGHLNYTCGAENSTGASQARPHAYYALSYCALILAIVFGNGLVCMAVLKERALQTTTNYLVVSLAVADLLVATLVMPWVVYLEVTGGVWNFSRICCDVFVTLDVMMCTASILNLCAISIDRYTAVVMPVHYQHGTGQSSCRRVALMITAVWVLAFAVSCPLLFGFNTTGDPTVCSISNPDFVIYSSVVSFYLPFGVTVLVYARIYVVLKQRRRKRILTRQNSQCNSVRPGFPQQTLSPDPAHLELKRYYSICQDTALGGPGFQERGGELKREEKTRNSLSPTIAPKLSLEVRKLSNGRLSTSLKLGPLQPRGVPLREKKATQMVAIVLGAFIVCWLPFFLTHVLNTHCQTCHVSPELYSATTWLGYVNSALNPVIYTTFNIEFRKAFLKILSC

In this assay the target is D(3) dopamine receptor (Homo sapiens) (UniProt P35462). The experiment in a line: qHTS of D3 Dopamine Receptor Antagonist: qHTS. The settings on record: D3R cells, DiscoveRx beta-arrestin luminescence, antagonist mode; stronger effect = lower value. The gist of the method:
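Cells expressing the human receptor were seeded at 1500 cells/well, incubated overnight at 37 degrees C in 5% CO2, then exposed to library compounds with dopamine controls for 90 minutes at 37 degrees C before luminescent detection.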
On to `CC(=O)NC(c1cccc(F)c1)c1nc(-c2cccc(F)c2)cs1` (stereo not given), for which the max response, negative = inhibition is 2.77% (inactive).

Turning to `O=C(C[C@H]1CC[C@H]2[C@@H](COC[C@H](O)CN2C(=O)c2ccccn2)O1)N1CCN(c2ccccc2)CC1`, the max response, negative = inhibition is -25.4% (inactive).

As to `CCC(=O)N1CCCC1(C)C(=O)Nc1ccc2c(c1)CCN2C(C)=O` (stereo not given), the max response, negative = inhibition was 19.1% (inactive).

For the compound `CCCC(=O)N1CCC1(C)C(=O)NCc1ccc(SC)cc1` (stereo not given), the max response, negative = inhibition is -2.93% (inactive).

Take `CCOc1cc(/C=N/NC(=O)c2ccncc2)cc(Br)c1O`: the max response, negative = inhibition was 2.27% (inactive).

As to `O=C(NCc1ccccc1)C1c2ccccc2OCC(=O)N1CCCN1CCOCC1` (stereo not given), the max response, negative = inhibition was 0.216% (inactive).

Consider `Cn1c(CCCOc2ccc(Cl)cc2Cl)n[nH]c1=S`, for which the max response, negative = inhibition was 10.4% (inactive).

On to `Cc1cccc(C)c1NC(=O)c1ccc(CN2CCc3ccccc3C2)cc1`, for which the max response, negative = inhibition is -84.7% (active).

`CCC(=O)c1ccc(OCC(=O)N(CC)CC2COc3ccccc3O2)cc1` (stereo not given): the max response, negative = inhibition was 10.7% (inactive).

For the compound `O=C(NCCNc1ccc([N+](=O)[O-])cc1)c1cccc2c(Br)cccc12`, the max response, negative = inhibition was -58.2% (active).

On to `COC(=O)CN1C(C)=Nc2ccc(Br)cc2C1c1ccccc1` (stereo not given), for which the max response, negative = inhibition is -64% (active).

For `Cc1cccc(NC(=O)c2cc(S(=O)(=O)N3CCC4(CC3)OCCO4)ccc2F)c1`, the max response, negative = inhibition is -11.3% (inactive).

As to `CC(C)(C)c1ccc(C(=O)NNC(=O)Cc2ccccc2)cc1`, the max response, negative = inhibition was -17.8% (inactive).

`CCCNC(=O)c1cc(C2CCCCN2C(=O)OC)on1` (stereo not given): the max response, negative = inhibition is 0% (inactive).

Regarding `CCC1OC(C2CC2)CC2=C1C(=O)OC(C)(C)O2` (stereo not given), the max response, negative = inhibition is 14.7% (inactive).

On to `NC1=CC(=O)C(=O)c2cccnc21`, for which the max response, negative = inhibition is -69.1% (active).

As for `COc1ccc(N2CCN(Cc3ccc(Br)s3)CC2)cc1`, the max response, negative = inhibition is -54.8% (active).

For `CC(=O)Nc1ccc(-c2ccnc3c2CC(C(=O)NC(C)C)O3)cc1` (stereo not given), the max response, negative = inhibition is 23.5% (inactive).

On to `CCOC(=O)c1cc(NC(=O)c2cccnc2)ccn1`, for which the max response, negative = inhibition was -0.585% (inactive).

As to `CCOC(=O)[C@]12CCCC=C1N(CCC1=CCCCC1)C(=O)[C@H](CC(=O)NCCCOC)C2`, the max response, negative = inhibition was 7.2% (inactive).

`Cc1ccc(S(=O)(=O)N2CCOCC2)cc1C(=O)Nc1ccccc1N1CCCC1`: the max response, negative = inhibition was 13.7% (inactive).

With `CC(C)(C)C1CCC(=O)N2CCC[C@]2(c2ccccc2)C1` (stereo not given in full), the max response, negative = inhibition was 0% (inactive).

As to `CCC(C)CN1C(=O)CSCC1(C)C(=O)NCc1ccccc1` (stereo not given), the max response, negative = inhibition is 6.99% (inactive).

With `CCCCc1ccc(S(=O)(=O)NC(=O)C2(C)CCN2C(=O)c2c(C)noc2C)cc1` (stereo not given), the max response, negative = inhibition is 0% (inactive).

With `CC(=O)NC(c1ccccc1)c1nc(-c2cccc(C(C)C)c2)cs1` (stereo not given), the max response, negative = inhibition is 20.2% (inactive).

Regarding `NC(=O)C1(Nc2ccccc2Cl)CCCC1`, the max response, negative = inhibition is -22% (inactive).

`CCOc1cc(CNCc2ccccn2)ccc1OCC(=O)NC(C)(C)C`: the max response, negative = inhibition was -58.7% (active).

In the case of `CCN(CC)CCN(C(=O)c1cc(Cl)sc1Cl)c1nc2cc3c(cc2s1)OCO3`, the max response, negative = inhibition is -11.6% (inactive).

Regarding `CC(CNC(=O)c1ccc(Br)o1)NC(=O)c1ccc(Br)o1` (stereo not given), the max response, negative = inhibition was -72.7% (active).

For `COc1cccc(-c2cnc3c(NC(C)=O)cc(-c4cccc(NC(C)=O)c4)cn23)c1`, the max response, negative = inhibition was 43.1% (inactive).

On to `CNc1cnc(-c2cc(OC)c(OC)c(OC)c2)cn1`, for which the max response, negative = inhibition is 1.16% (inactive).

As to `O=C1CCN(CCc2ccccc2)CCN1CCOc1ccccc1`, the max response, negative = inhibition is -8.76% (inactive).

For `CC(C)Nc1ncnc2c1ncn2[C@H]1CN(Cc2ccncc2)C[C@@H](CO)O1`, the max response, negative = inhibition was 4.5% (inactive).

Consider `COc1ccc([C@H]2N[C@]3(CCCN(CC4CCCCC4)C3=O)[C@H]3C(=O)N(C)C(=O)[C@@H]23)cc1`, for which the max response, negative = inhibition is -3.44% (inactive).

On to `S=c1[nH]nc(-c2cccs2)n1/N=C/c1cn(-c2ccccc2)nc1-c1ccc(Cl)cc1`, for which the max response, negative = inhibition is -16% (inactive).

On to `COc1ccc(OCC(=O)NNC(=O)C2CCC2)cc1`, for which the max response, negative = inhibition is -0.824% (inactive).

As for `NC(Cc1ccc(F)cc1)c1csc(Nc2nncc3ccccc23)n1` (stereo not given), the max response, negative = inhibition was 7.2% (inactive).

In the case of `CCOC(=O)[C@]12CCC=C1N(Cc1ccco1)C(=O)[C@H](CC(=O)NCc1cccc(C(F)(F)F)c1)C2`, the max response, negative = inhibition was -18.6% (inactive).

Consider `CC(C)n1ncc2c(C(=O)N3CCN(Cc4cccs4)CC3)cc(C3CC3)nc21`, for which the max response, negative = inhibition was -22.9% (inactive).

Take `Cc1cccc(C)c1-n1nnnc1C1(C)CCC(=O)N1CCOc1ccccc1` (stereo not given): the max response, negative = inhibition was 8.1% (inactive).

Consider `C[C@@H]1CN([C@H](C)CO)C(=O)CCCn2cc(nn2)CO[C@H]1CN(C)S(C)(=O)=O`, for which the max response, negative = inhibition was 12.7% (inactive).

In the case of `CNc1cncc(-c2cccc(C(=O)N3CCOCC3)c2)n1`, the max response, negative = inhibition was 13.3% (inactive).

With `CCN(CC)CCNC(=O)c1ccc(NC(=O)c2cc(-c3ccncc3)nc3ccccc23)cc1`, the max response, negative = inhibition is -11% (inactive).

Regarding `O=C(CC1NCCNC1=O)Nc1cc(Cl)cc(Cl)c1` (stereo not given), the max response, negative = inhibition was 20.6% (inactive).

Regarding `O=C(NCc1ccc2c(c1)OCO2)C12CC3CC(CC(C3)C1)C2`, the max response, negative = inhibition is 10.5% (inactive).

As for `CC(C=Cc1ccccc1)=NNS(=O)(=O)c1ccc([N+](=O)[O-])cc1`, the max response, negative = inhibition is -22% (inactive).

For the compound `COc1cccc(/C=C2\SC(=S)N(CCCC(=O)N3CCOCC3)C2=O)c1`, the max response, negative = inhibition was -20.9% (inactive).

As for `OC(COc1ccc(F)cc1Cl)CN1CCc2ccccc2C1` (stereo not given), the max response, negative = inhibition is -83.8% (active).

As to `CC(=O)C1=CCC(c2ccccc2)N(S(=O)(=O)c2ccc(C)cc2)C1` (stereo not given), the max response, negative = inhibition is 0% (inactive).

As to `O=c1ccc2c(-c3ccccc3S(=O)(=O)O)c3ccc(O)c(O)c3oc-2c1O`, the max response, negative = inhibition is -93.3% (active).

As for `COCCNc1ncnc2c1ncn2[C@H]1CN(CCN2CCOCC2)C[C@@H](CO)O1`, the max response, negative = inhibition is -14.7% (inactive).

As to `COC(=O)C[C@H]1C=C[C@@H](NS(=O)(=O)c2ccc(C)cc2)[C@@H](CO)O1`, the max response, negative = inhibition was 14.9% (inactive).

As for `Fc1ccc(Cn2nnnc2C(c2cccs2)N2CCCCCC2)cc1` (stereo not given), the max response, negative = inhibition was 10.3% (inactive).

On to `CN(C)CCN1CCN(c2cc(-c3cccc(Cl)c3)nc3ccnn23)CC1`, for which the max response, negative = inhibition is -22% (inactive).

With `CCOC(=O)[C@]12CCCC=C1N(CCC1=CCCCC1)C(=O)[C@H](CC(=O)N1CCOCC1)C2`, the max response, negative = inhibition was -20.5% (inactive).
